Reference: PubChem BioAssay (EPA / NIEHS)
Active and inactive are the calls of the source. How the source made its calls: active means hit-call score of the fitted dose curve at least 0.9, where 1 is the maximum; inactive means score below 0.9.

tested on: not listed separately; assay: ATG_NFI_CIS: Attagene CIS-FACTORIAL HepG2 Assay for human Nuclear Factor I (NFI) (AID 2282989); settings: HepG2 cis-regulatory reporter, NFI response element transcription; actives raise or lower the signal
Procedure, shortened: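 Cells: human liver HepG2, transiently transfected with promoter-regulated reporter transcription units. Exposure 24 h. Detection: fluorescent RT-PCR products separated by capillary electrophoresis, normalised to DMSO negative control.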

Question: Which outcome does the source give for CCCCCCCCCCCC(=O)Cl here?
Answer: The outcome was “inactive”.

Question: Which outcome does the source give for CN(C)C(C)(C)CO here?
Answer: The outcome was “inactive”.

Question: For COC(=O)c1ccc(C=O)cc1, which outcome is on record?
Answer: Its outcome is “inactive”.

target: Myc proto-oncogene protein (Homo sapiens) (UniProt P01106); assay: ATG_Myc_CIS: Attagene CIS-FACTORIAL HepG2 Assay for human Myelocytomatosis (Myc) Proto-Oncogene Transcription Factor (AID 2282990); settings: HepG2, Attagene cis-reporter transcription factor activity; actives raise or lower the signal
Sequence (P01106 whole entry, looked up, the tested form may be a part): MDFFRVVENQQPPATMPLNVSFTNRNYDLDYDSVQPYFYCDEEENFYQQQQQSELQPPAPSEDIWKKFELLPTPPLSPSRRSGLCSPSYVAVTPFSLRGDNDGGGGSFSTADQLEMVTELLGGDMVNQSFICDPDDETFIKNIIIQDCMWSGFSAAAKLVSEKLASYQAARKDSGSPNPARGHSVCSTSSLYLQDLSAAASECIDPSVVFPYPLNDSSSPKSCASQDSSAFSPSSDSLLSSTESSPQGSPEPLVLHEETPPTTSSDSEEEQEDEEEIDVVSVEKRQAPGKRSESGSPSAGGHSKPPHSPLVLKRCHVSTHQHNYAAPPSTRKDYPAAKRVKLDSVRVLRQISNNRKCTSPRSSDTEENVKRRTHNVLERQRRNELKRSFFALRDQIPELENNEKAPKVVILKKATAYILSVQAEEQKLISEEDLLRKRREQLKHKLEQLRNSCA
Procedure, shortened: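 Read-out: fluorescent reporter mRNA fragments resolved by capillary electrophoresis after RT-PCR. Human HepG2 liver cells carried transfected cis-element reporter units and were dosed for 24 h. Gain or loss of signal fitted relative to DMSO baseline.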

Question: Which outcome does the source give for CCOCN(C(=O)CS(=O)(=O)O)c1c(C)cccc1CC here?
Answer: The outcome was “inactive”.

Question: With F[Si-2](F)(F)(F)(F)F as the compound, how does the outcome read?
Answer: Its outcome is “inactive”.

Question: For CNS(=O)(=O)C(F)(F)C(F)(F)C(F)(F)C(F)(F)C(F)(F)C(F)(F)C(F)(F)C(F)(F)F, which outcome is on record?
Answer: The outcome was “inactive”.

Question: Which outcome does the source give for COc1ccccc1C=O here?
Answer: The outcome was “inactive”.

Question: With CSc1ccc(Cl)cc1 as the compound, how does the outcome read?
Answer: Its outcome is “inactive”.

Question: With CCOC(OCC)OCC as the compound, how does the outcome read?
Answer: Its outcome is “inactive”.

Question: With Cc1ccc(O)c(-n2nc3ccccc3n2)c1 as the compound, how does the outcome read?
Answer: Its outcome is “inactive”.

Question: For CC(C)Nc1ccc(NC(C)C)c2c1C(=O)c1ccccc1C2=O, which outcome is on record?
Answer: The outcome was “inactive”.

Question: With CC1=CCC2C(=O)OC(=O)C2C1 (stereo unspecified) as the compound, how does the outcome read?
Answer: The outcome was “inactive”.

Question: With C#CC(O)CCC (stereo unspecified) as the compound, how does the outcome read?
Answer: The outcome was “inactive”.

Question: With OC(O)C(F)(F)C(F)(F)F as the compound, how does the outcome read?
Answer: Its outcome is “inactive”.

Question: Which outcome does the source give for OCCCc1cccnc1 here?
Answer: Its outcome is “inactive”.

Question: With CC(C)CCCC(C)CCO (stereo unspecified) as the compound, how does the outcome read?
Answer: Its outcome is “inactive”.

Question: With CCC/C=C/CO as the compound, how does the outcome read?
Answer: Its outcome is “inactive”.

Question: Which outcome does the source give for CC(C)OC=O here?
Answer: The outcome was “inactive”.

Question: Which outcome does the source give for CC1=CCC(=O)O1 here?
Answer: Its outcome is “inactive”.

Question: With CCc1cccc(C)c1N(C(=O)C(=O)O)C(C)COC (stereo unspecified) as the compound, how does the outcome read?
Answer: The outcome was “inactive”.

Question: For C[C@]12CC[C@H]3C(=CCc4cc(O)ccc43)[C@@H]1CCC2=O, which outcome is on record?
Answer: Its outcome is “inactive”.

Question: With CC(C)OC(=O)COc1ccc(Cl)cc1Cl as the compound, how does the outcome read?
Answer: Its outcome is “inactive”.

Question: With O=C(O)CCC(F)(F)C(F)(F)C(F)(F)C(F)(F)C(F)(F)C(F)(F)C(F)(F)F as the compound, how does the outcome read?
Answer: The outcome was “inactive”.

Question: Which outcome does the source give for CC(C)(C)c1cc(Cc2cc(C(C)(C)C)c(O)c(C(C)(C)C)c2)cc(C(C)(C)C)c1O here?
Answer: The outcome was “inactive”.

Question: Which outcome does the source give for CC1=CC2C3C=CC(C3)C2C1C (stereo unspecified) here?
Answer: The outcome was “inactive”.

Question: For O=C(Cl)C(F)(F)C(F)(F)C(F)(F)C(F)(F)C(F)(F)C(F)(F)F, which outcome is on record?
Answer: The outcome was “inactive”.

Question: With Nc1c(Br)cc([N+](=O)[O-])cc1Br as the compound, how does the outcome read?
Answer: Its outcome is “inactive”.

Question: Which outcome does the source give for Nc1cc([N+](=O)[O-])cc(Cl)c1O here?
Answer: Its outcome is “inactive”.

Question: For c1ccc(C[P+](c2ccccc2)(c2ccccc2)c2ccccc2)cc1, which outcome is on record?
Answer: The outcome was “inactive”.

Question: With O=C1C=CC(=O)N1c1ccc(Cc2ccc(N3C(=O)C=CC3=O)cc2)cc1 as the compound, how does the outcome read?
Answer: Its outcome is “inactive”.

Question: With CC(C)(C)C(=O)C1C(=O)c2ccccc2C1=O as the compound, how does the outcome read?
Answer: Its outcome is “inactive”.

Question: For NC(=O)C(F)(F)C(F)(F)C(F)(F)C(F)(F)C(F)(F)C(F)(F)C(F)(F)F, which outcome is on record?
Answer: Its outcome is “inactive”.

Question: With C=CC(=O)OCC(F)(F)C(F)(F)C(F)(F)COC(=O)C=C as the compound, how does the outcome read?
Answer: The outcome was “inactive”.

Question: Which outcome does the source give for OCCCC(F)(F)C(F)(F)C(F)(F)C(F)(F)C(F)(F)C(F)(F)C(F)(F)C(F)(F)F here?
Answer: Its outcome is “inactive”.

Question: For N#Cc1ccccc1O, which outcome is on record?
Answer: Its outcome is “inactive”.

Question: Which outcome does the source give for CCCCCCCCCc1ccc(OCCO)cc1 here?
Answer: Its outcome is “inactive”.

Question: With CCCCCCCCCCCC(=O)Cl as the compound, how does the outcome read?
Answer: Its outcome is “inactive”.

Question: Which outcome does the source give for CN(C)C(C)(C)CO here?
Answer: The outcome was “inactive”.

Question: Which outcome does the source give for COC(=O)c1ccc(C=O)cc1 here?
Answer: Its outcome is “inactive”.

Question: Which outcome does the source give for Cc1ccc(O)cn1 here?
Answer: The outcome was “inactive”.

Question: Which outcome does the source give for Cc1cc(O)c(C(C)(C)C)cc1C(C)(C)C here?
Answer: The outcome was “inactive”.
